What all share (experiment): DAPPL (digital affinity profiling via proximity ligation, sequencing); 10 mM Tris-HCl pH 7.5, 50 mM NaCl, 1 mM DTT, 4% glycerol, room temperature, 30 min; GST-TFs on glutathione beads, 16-mer random dsDNA library, 0.1% formaldehyde crosslink after washing; high values mean tight binding
For one assay, the target named is T1, FEV (Homo sapiens, UniProt Q99581 1-238).
T1 sequence: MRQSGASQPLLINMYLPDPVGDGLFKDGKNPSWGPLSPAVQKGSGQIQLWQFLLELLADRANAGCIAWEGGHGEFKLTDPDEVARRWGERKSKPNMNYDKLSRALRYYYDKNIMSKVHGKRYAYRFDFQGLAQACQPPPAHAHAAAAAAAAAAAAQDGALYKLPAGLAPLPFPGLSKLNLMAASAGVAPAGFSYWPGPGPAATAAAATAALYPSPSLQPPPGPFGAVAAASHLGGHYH
To be noted: protein: recombinant; tags: N-terminal GST; dsDNA, one strand shown. The method, boiled down: (§1)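 Yeast served to express human transcription factors as GST fusions, which were then captured on glutathione beads and labelled with DNA barcodes. Pooled with a tag-only sample, they were incubated with 200 nmole of a 16-mer random double-stranded DNA library for 30 min at room temperature in Tris/NaCl/DTT/glycerol buffer, washed, crosslinked with 0.1% formaldehyde, ligated by proximity, amplified by PCR and sequenced. Dividing each hexamer's read frequency for a factor by its frequency for the tag-only sample gives the binding signal.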

In another assay the target is ETV5 (Homo sapiens, UniProt P41161 1-510). Conditions: protein: recombinant; tags: N-terminal GST; dsDNA, one strand shown. The procedure, abridged: as §1
Chain of ETV5 (P41161 whole entry): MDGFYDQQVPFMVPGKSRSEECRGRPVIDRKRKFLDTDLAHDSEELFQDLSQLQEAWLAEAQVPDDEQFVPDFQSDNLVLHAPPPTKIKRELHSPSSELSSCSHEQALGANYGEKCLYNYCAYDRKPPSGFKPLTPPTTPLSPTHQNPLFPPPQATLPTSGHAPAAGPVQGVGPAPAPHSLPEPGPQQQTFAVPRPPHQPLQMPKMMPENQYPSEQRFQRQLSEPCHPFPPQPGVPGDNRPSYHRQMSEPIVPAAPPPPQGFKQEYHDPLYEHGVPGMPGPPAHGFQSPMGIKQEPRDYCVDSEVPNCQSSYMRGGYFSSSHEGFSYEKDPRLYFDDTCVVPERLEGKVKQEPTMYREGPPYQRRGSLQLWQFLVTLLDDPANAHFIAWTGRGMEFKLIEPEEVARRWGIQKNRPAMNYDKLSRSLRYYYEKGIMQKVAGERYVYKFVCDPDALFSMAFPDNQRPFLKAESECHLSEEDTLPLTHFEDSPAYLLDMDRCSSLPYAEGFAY
The next assay addresses HSF1 (Homo sapiens, UniProt Q00613 1-529). Conditions: protein: recombinant; tags: N-terminal GST; chain copies: 3; dsDNA, one strand shown. The procedure, abridged:
as §1

Another assay addresses T2, SPIC (Homo sapiens, UniProt Q8N5J4 1-248).
T2 sequence: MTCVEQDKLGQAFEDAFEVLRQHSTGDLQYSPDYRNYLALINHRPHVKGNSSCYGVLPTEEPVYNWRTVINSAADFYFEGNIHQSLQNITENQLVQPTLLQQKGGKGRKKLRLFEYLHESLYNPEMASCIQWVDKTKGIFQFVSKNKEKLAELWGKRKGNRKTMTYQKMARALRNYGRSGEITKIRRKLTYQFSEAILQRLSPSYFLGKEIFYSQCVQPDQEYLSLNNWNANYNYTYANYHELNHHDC
Conditions: protein: recombinant; tags: N-terminal GST; dsDNA, one strand shown. The method, boiled down:
as §1

Another assay concerns the target ELF4 (Homo sapiens, UniProt Q99607 1-663). Conditions: protein: recombinant; tags: N-terminal GST; dsDNA, one strand shown. The method, boiled down:
as §1

A further assay concerns the target T3, ELK4 (Homo sapiens, UniProt P28324-2 1-405).
T3 sequence: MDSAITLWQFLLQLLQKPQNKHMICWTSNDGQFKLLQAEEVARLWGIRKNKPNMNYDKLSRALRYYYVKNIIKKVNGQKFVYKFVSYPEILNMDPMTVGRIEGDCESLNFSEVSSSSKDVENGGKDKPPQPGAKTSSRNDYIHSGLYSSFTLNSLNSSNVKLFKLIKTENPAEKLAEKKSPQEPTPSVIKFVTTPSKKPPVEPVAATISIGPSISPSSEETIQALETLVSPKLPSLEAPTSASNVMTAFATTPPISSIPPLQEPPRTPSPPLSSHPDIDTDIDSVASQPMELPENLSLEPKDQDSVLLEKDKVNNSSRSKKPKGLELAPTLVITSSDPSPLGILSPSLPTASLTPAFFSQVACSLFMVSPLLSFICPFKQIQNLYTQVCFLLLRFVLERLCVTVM
Conditions: protein: recombinant; tags: N-terminal GST; dsDNA, one strand shown. The procedure, abridged:
as §1

The target of another assay is T4, ETV2 (Homo sapiens, UniProt O00321 1-342).
T4 sequence: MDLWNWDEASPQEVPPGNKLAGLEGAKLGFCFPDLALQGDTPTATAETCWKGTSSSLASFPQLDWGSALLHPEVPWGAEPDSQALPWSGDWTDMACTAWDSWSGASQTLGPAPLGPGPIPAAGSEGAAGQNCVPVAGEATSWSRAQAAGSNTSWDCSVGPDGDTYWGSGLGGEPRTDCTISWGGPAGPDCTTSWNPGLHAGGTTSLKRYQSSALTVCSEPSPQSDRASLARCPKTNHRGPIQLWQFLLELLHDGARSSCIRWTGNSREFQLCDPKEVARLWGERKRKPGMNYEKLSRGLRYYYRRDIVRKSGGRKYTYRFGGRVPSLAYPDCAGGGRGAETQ
Conditions: protein: recombinant; tags: N-terminal GST; dsDNA, one strand shown. The procedure, abridged: as §1

A further assay addresses T5, ELF3 (Homo sapiens, UniProt P78545 1-371).
T5 sequence: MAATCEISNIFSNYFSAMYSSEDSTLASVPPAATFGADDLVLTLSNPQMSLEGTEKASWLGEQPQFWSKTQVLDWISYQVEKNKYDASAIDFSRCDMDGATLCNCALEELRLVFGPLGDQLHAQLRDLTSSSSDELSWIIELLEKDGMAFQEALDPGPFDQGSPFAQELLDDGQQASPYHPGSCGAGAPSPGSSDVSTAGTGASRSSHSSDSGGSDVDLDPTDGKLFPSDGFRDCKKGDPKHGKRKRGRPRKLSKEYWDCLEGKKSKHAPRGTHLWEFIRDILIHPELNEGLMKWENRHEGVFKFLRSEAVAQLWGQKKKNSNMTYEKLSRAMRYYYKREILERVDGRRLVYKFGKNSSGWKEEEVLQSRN
Conditions: protein: recombinant; tags: N-terminal GST; dsDNA, one strand shown. The procedure, abridged: as §1

The target of the next assay is CRX (Homo sapiens, UniProt O43186 1-299). To be noted: protein: recombinant; tags: N-terminal GST; dsDNA, one strand shown. The procedure, abridged: as §1
Chain of CRX (O43186 whole entry): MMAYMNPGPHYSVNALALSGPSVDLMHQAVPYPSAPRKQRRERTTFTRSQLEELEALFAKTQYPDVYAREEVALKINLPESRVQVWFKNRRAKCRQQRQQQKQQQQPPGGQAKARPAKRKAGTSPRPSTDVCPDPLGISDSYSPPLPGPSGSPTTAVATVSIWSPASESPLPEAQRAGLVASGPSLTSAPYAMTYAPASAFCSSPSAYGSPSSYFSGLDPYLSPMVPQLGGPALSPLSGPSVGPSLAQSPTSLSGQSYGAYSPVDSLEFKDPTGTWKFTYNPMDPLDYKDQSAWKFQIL
The next assay has as its target ETV1 (Homo sapiens, UniProt P50549 1-477). Conditions: protein: recombinant; tags: N-terminal GST; dsDNA, one strand shown. The method, boiled down: as §1

Chain of ETV1 (P50549 whole entry): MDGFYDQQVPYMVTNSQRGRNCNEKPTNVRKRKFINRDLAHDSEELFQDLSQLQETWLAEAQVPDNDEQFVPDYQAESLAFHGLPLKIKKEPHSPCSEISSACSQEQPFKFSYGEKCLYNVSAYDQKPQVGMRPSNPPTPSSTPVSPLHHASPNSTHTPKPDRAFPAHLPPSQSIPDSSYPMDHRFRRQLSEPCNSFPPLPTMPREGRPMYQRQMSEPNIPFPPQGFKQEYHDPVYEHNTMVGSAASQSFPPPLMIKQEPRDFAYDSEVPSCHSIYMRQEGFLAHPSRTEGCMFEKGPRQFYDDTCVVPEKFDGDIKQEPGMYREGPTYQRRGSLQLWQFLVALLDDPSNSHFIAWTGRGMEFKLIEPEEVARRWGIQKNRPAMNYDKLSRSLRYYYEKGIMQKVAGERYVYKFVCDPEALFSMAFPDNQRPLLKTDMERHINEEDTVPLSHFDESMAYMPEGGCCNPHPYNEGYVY
Chain of HSF1 (Q00613 whole entry): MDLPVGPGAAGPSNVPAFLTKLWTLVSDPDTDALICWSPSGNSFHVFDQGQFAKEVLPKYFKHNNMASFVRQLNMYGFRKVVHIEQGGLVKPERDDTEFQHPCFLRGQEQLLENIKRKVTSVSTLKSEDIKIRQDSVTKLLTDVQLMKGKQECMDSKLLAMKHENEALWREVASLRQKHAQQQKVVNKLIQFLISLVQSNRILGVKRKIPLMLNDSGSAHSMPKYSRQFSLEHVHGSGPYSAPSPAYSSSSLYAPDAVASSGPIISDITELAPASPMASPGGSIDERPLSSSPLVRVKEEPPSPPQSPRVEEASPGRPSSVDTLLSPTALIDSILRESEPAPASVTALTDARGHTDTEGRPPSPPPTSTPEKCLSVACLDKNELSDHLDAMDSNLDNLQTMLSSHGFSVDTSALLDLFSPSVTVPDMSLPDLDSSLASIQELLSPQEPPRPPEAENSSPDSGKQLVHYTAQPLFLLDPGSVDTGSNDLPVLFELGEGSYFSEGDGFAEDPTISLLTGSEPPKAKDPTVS
Chain of ELF4 (Q99607 whole entry): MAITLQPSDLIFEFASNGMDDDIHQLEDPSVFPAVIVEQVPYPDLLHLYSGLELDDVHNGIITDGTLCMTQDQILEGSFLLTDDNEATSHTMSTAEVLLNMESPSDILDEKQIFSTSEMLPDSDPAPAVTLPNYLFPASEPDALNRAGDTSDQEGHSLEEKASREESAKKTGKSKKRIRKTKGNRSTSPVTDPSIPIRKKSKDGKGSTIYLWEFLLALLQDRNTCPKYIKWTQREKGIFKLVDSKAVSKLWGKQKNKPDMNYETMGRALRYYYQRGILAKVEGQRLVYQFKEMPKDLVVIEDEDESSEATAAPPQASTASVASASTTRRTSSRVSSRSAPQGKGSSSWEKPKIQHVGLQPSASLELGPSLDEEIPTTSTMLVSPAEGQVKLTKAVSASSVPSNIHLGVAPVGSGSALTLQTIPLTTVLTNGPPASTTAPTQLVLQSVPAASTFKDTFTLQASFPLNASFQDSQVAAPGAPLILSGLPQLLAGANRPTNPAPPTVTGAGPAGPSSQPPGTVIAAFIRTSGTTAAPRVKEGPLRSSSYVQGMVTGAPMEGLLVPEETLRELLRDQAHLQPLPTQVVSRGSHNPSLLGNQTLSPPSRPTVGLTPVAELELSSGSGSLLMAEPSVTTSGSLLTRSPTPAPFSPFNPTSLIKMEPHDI

In the case of ACTCAT, the binding signal in the assay with FEV is 1.32 fold enrichment (6-mer frequency, TF over GST control); with ETV5, 1.32 fold enrichment (6-mer frequency, TF over GST control); with HSF1 it was 1.13 fold enrichment (6-mer frequency, TF over GST control); with SPIC, 1.26 fold enrichment (6-mer frequency, TF over GST control); with ELF4, 1.35 fold enrichment (6-mer frequency, TF over GST control); with ELK4, 1.32 fold enrichment (6-mer frequency, TF over GST control). Besides, the binding signal in the assay with ETV2 is 1.42 fold enrichment (6-mer frequency, TF over GST control); in the assay with ELF3 it was 1.13 fold enrichment (6-mer frequency, TF over GST control); in the assay with CRX, 1.19 fold enrichment (6-mer frequency, TF over GST control); with ETV1, 1.35 fold enrichment (6-mer frequency, TF over GST control).
On to TTGCAC, for which the binding signal in the assay with FEV was 1.24 fold enrichment (6-mer frequency, TF over GST control); in the assay with ETV5, 1.24 fold enrichment (6-mer frequency, TF over GST control); in the assay with HSF1, 1.1 fold enrichment (6-mer frequency, TF over GST control); with SPIC, 1.07 fold enrichment (6-mer frequency, TF over GST control); in the assay with ELF4, 1.31 fold enrichment (6-mer frequency, TF over GST control); in the assay with ELK4, 1.31 fold enrichment (6-mer frequency, TF over GST control). Further, the binding signal is 1.22 fold enrichment (6-mer frequency, TF over GST control) with ETV2; 1.23 fold enrichment (6-mer frequency, TF over GST control) with ELF3; 1.11 fold enrichment (6-mer frequency, TF over GST control) in the assay with CRX; 1.22 fold enrichment (6-mer frequency, TF over GST control) with ETV1.
For the sequence GGATTT, the binding signal was 2.01 fold enrichment (6-mer frequency, TF over GST control) with FEV; 1.33 fold enrichment (6-mer frequency, TF over GST control) with ETV5; 1.62 fold enrichment (6-mer frequency, TF over GST control) with HSF1; 1.16 fold enrichment (6-mer frequency, TF over GST control) in the assay with SPIC; 1.26 fold enrichment (6-mer frequency, TF over GST control) with ELF4; 1.25 fold enrichment (6-mer frequency, TF over GST control) with ELK4. Moreover, the binding signal with ETV2 is 1.27 fold enrichment (6-mer frequency, TF over GST control); with ELF3, 1.15 fold enrichment (6-mer frequency, TF over GST control); in the assay with CRX, 2.47 fold enrichment (6-mer frequency, TF over GST control); in the assay with ETV1, 1.22 fold enrichment (6-mer frequency, TF over GST control).
On to ATCCCA, for which the binding signal was 1.14 fold enrichment (6-mer frequency, TF over GST control) with FEV; 1.11 fold enrichment (6-mer frequency, TF over GST control) with ETV5; 1.34 fold enrichment (6-mer frequency, TF over GST control) with HSF1; 1.07 fold enrichment (6-mer frequency, TF over GST control) with SPIC; 1.1 fold enrichment (6-mer frequency, TF over GST control) in the assay with ELF4; 1.13 fold enrichment (6-mer frequency, TF over GST control) with ELK4. The binding signal with ETV2 was 1.14 fold enrichment (6-mer frequency, TF over GST control); in the assay with ELF3 it was 1.23 fold enrichment (6-mer frequency, TF over GST control); in the assay with CRX, 1.69 fold enrichment (6-mer frequency, TF over GST control); with ETV1, 1.09 fold enrichment (6-mer frequency, TF over GST control).
On to CGTCTA, for which the binding signal with FEV is 1.24 fold enrichment (6-mer frequency, TF over GST control); with ETV5, 1.31 fold enrichment (6-mer frequency, TF over GST control); with HSF1, 1.52 fold enrichment (6-mer frequency, TF over GST control); in the assay with SPIC, 1.16 fold enrichment (6-mer frequency, TF over GST control); with ELF4, 1.4 fold enrichment (6-mer frequency, TF over GST control); with ELK4 it was 1.34 fold enrichment (6-mer frequency, TF over GST control). The binding signal in the assay with ETV2 is 1.29 fold enrichment (6-mer frequency, TF over GST control); with ELF3 it was 1.29 fold enrichment (6-mer frequency, TF over GST control); with CRX it was 1.28 fold enrichment (6-mer frequency, TF over GST control); with ETV1 it was 1.36 fold enrichment (6-mer frequency, TF over GST control).
Take CTCGCT: the binding signal with FEV is 1.67 fold enrichment (6-mer frequency, TF over GST control); with ETV5, 1.66 fold enrichment (6-mer frequency, TF over GST control); in the assay with HSF1 it was 1.66 fold enrichment (6-mer frequency, TF over GST control); with SPIC it was 1.76 fold enrichment (6-mer frequency, TF over GST control); in the assay with ELF4 it was 1.56 fold enrichment (6-mer frequency, TF over GST control); with ELK4, 1.68 fold enrichment (6-mer frequency, TF over GST control). Also, the binding signal was 1.52 fold enrichment (6-mer frequency, TF over GST control) in the assay with ETV2; 1.83 fold enrichment (6-mer frequency, TF over GST control) with ELF3; 1.37 fold enrichment (6-mer frequency, TF over GST control) with CRX; 1.71 fold enrichment (6-mer frequency, TF over GST control) in the assay with ETV1.
For the sequence GCTCTT, the binding signal was 1.48 fold enrichment (6-mer frequency, TF over GST control) with FEV; 1.53 fold enrichment (6-mer frequency, TF over GST control) with ETV5; 1.34 fold enrichment (6-mer frequency, TF over GST control) with HSF1; 1.31 fold enrichment (6-mer frequency, TF over GST control) with SPIC; 1.56 fold enrichment (6-mer frequency, TF over GST control) with ELF4; 1.41 fold enrichment (6-mer frequency, TF over GST control) in the assay with ELK4. For the same sequence, the binding signal with ETV2 was 1.61 fold enrichment (6-mer frequency, TF over GST control); in the assay with ELF3, 1.58 fold enrichment (6-mer frequency, TF over GST control); in the assay with CRX it was 1.55 fold enrichment (6-mer frequency, TF over GST control); in the assay with ETV1, 1.54 fold enrichment (6-mer frequency, TF over GST control).
In the case of CAGCTT, the binding signal with FEV is 1.2 fold enrichment (6-mer frequency, TF over GST control); in the assay with ETV5, 1.17 fold enrichment (6-mer frequency, TF over GST control); in the assay with HSF1, 1.43 fold enrichment (6-mer frequency, TF over GST control); with SPIC, 1.01 fold enrichment (6-mer frequency, TF over GST control); with ELF4, 1.19 fold enrichment (6-mer frequency, TF over GST control); with ELK4 it was 1.24 fold enrichment (6-mer frequency, TF over GST control). For the same sequence, the binding signal with ETV2 was 1.36 fold enrichment (6-mer frequency, TF over GST control); in the assay with ELF3, 1.19 fold enrichment (6-mer frequency, TF over GST control); with CRX it was 1.9 fold enrichment (6-mer frequency, TF over GST control); with ETV1, 1.16 fold enrichment (6-mer frequency, TF over GST control).

(Values after PMC7862700, “An all-to-all approach to the identification of sequence-specific readers for epigenetic DNA modifications on cytosine”.)
